Sampled rows, rich in hits. Any-hit rate of the full collection: about 19%.
TDP1 inh: qHTS Assay for Inhibitors of Tyrosyl-DNA Phosphodiesterase (TDP1); Tyrosyl-DNA phosphodiesterase 1 (Homo sapiens), Q9NUW8; recombinant TDP1, AlphaScreen DNA substrate cleavage; Potency, µM (highest dose often 130 µM), without a hit: at the highest dose activity change, negative = inhibition, usual class: inhibitors; 0.28% of 350,000 active; AID 485290, 2010; also: potency is read from the fitted curve at half-maximal effect; nearly all actives have a fitted effect of over 40% in size
Target sequence (Q9NUW8 whole entry, looked up): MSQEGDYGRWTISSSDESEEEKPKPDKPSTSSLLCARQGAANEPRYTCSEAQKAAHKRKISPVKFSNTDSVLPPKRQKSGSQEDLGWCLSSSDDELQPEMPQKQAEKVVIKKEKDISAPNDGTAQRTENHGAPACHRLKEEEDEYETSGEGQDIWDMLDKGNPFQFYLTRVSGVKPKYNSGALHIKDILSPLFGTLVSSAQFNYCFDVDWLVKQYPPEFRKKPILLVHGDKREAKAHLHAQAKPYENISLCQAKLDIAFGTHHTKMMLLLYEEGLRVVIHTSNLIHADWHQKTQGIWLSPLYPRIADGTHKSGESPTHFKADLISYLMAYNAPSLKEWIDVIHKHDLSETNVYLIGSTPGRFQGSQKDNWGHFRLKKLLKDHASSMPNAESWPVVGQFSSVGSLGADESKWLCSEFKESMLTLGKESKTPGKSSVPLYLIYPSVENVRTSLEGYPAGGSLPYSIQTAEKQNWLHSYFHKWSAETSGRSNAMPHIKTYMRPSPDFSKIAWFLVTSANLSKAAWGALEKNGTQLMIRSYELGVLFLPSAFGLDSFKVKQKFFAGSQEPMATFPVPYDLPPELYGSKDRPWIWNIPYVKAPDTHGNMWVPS
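Here, a 5' biotin and 3' phosphotyrosine-FITC DNA oligonucleotide reports Tdp1 activity: intact substrate bridges AlphaScreen beads, while cleavage leaves a 3' phosphate and drops signal. All incubations at room temperature.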
ELG1 DNA repair: qHTS screen for small molecules that inhibit ELG1-dependent DNA repair in human embryonic kidney (HEK293T) cells expressing luciferase-tagged ELG1; HEK293T ELG1-luciferase reporter, luminescence, 16 h; DNA damage induced by 5-fluorouridine; Potency, µM (titrated, usually from 46.1 µM), for inactives: top-dose activity change, negative = inhibition, actives largely listed as inhibitors; 2.3% of 330,000 active; AID 504467, 2011; also: potency is read from the fitted curve at half-maximal effect; nearly all actives have a fitted effect of over 55% in size
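Luminescence from the luciferase reporter, measured 30 min after ONE-Glo reagent at room temperature, was the read-out. Beforehand, 2,000 cells per well were exposed for 16 hr at 37 °C to 5-fluorouridine together with compound or vehicle.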
IL-1B inflam inh: qHTS for Inhibitors of Inflammasome Signaling: IL-1-beta AlphaLISA Primary Screen; 4.7% of 360,000 active; activity change, % at 57.5 µM; THP-1 LPS/ATP IL-1B secretion, AlphaLISA, 16 h; hits give low values; AID 743279, 2014; in the data active = activity change below about -50%; inconclusive = mostly about -30% to -49%
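Secreted IL-1B measured by AlphaLISA bead assay after 16 h compound exposure of THP-1 cells; compounds (final up to 57.5 uM) added 1 h before LPS (250 ng/mL) and ATP (1.25 mM) stimulation; lower signal means less secretion.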
TDP1 cell CPT: qHTS for Inhibitors of human tyrosyl-DNA phosphodiesterase 1 (TDP1): qHTS in cells in presence of CPT; 12% of 420,000 active; chicken DT40 Tdp1-/-;hTDP1 cells + 20 nM CPT, ATP luminescence, 48 h; AID 686979, 2013; Potency, µM (series often up to 46.2 µM), inactives show at the highest dose activity change, negative = growth inhibition, most hits filed as inhibitors; also: potency is read from the fitted curve at half-maximal effect; nearly all actives have a fitted effect of over 55% in size
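Cell growth measured by CellTiter-Glo luminescence after a minimum 48 h, 37 C compound exposure with 20 nM CPT in Tdp1-knockout DT40 cells stably expressing hTDP1, seeded 400/well; qHTS titration format.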
Giardia kill: Small Molecules that selectively kill Giardia lamblia: qHTS. Giardia lamblia trophozoite viability. activity change, % at 7.66 µM, hits read low. 0.15% of 340,000 active. AID 540267, 2011; in the data active = activity change below about -80%; inconclusive = between about -30% and that limit;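 also: parasites exposed to compound for two days anaerobically before the ATP read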
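Anaerobic 48 hrs incubation at 37 deg C of 100 trophozoites/well with test compounds; ATPLite 1-Step luminescence, 15-30 min RT, reports cellular ATP as viability.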
DT40 TDP1 no CPT: qHTS for Inhibitors of human tyrosyl-DNA phosphodiesterase 1 (TDP1): qHTS in cells in absence of CPT. DT40 Tdp1-/- hTDP1 cells, no CPT, ATP luminescence, 48 h. Potency, µM (doses to about 46.2 µM), inactives show at the top dose activity change, negative = growth inhibition, actives largely listed as inhibitors. 15% of 420,000 active. AID 686978, 2013; also: potency is read from the fitted curve at half-maximal effect; nearly all actives have a fitted effect of over 55% in size
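No-CPT arm: Tdp1-/-;hTDP1 DT40 cells (400/well) plus compounds, incubated ≥48 hr at 37 °C. Readout CellTiter-Glo luminescence.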
The depositor's hits bear a star; ? = inconclusive; / = not tested or not shown. Unless noted, calls follow the shape of the dose curve; as a rule, active = well fitted curve in the direction sought with a large enough effect; inconclusive = small, poorly fitted or top-dose-only effect, or another doubt; inactive = no such curve, though single readings can be large; an effect the other way counts as inactive or inconclusive. % is scaled to controls: 0 for no effect and ±100 for the full control effect.

SMILES	TDP1 inh	ELG1 DNA repair	IL-1B inflam inh	TDP1 cell CPT	Giardia kill	DT40 TDP1 no CPT
COc1ccccc1C=NNC(=O)NN=Cc1ccccc1OC	/	/	-17	-13%	5	?
COCCn1c(SCC(=O)N2CCOCC2)nc2ccccc2c1=O	9%	5%	-9	5%	-2	0%
O=C(c1ccc(Br)cc1)c1cc2ccc(O)cc2oc1=O	/	?	-14	?	12	16µM*
CCOC(=O)Cc1csc(NC(=O)CN2CCOCC2)n1	6%	15%	-2	36%	-5	-6%
CCOc1ccc(N2C(=O)CC(Sc3ncccn3)C2=O)cc1 (stereo not given)	3%	7%	8	18µM*	2	?
CCn1nc(-c2ccccc2)c(-c2ccccc2)c(C(=O)Nc2ccc(S(N)(=O)=O)cc2)c1=O	5%	/	/	?	/	?
COc1ccc(-n2c(-c3ccc(Cl)cc3)c[nH]c2=S)cc1	/	0%	-10	-22%	-28	-8%
CCOc1ccc2nc(N3CCCC(C(=O)NCCCOC)C3)sc2c1 (stereo not given)	2%	/	/	16µM*	/	18µM*
Oc1ccc(N=Nc2ccccc2-c2nn[nH]n2)c(O)c1	/	1%	11	-11%	-29	-19%
COc1ccc(-c2nc3sc(CCNC(=O)c4ccco4)c(C)n3n2)cc1	3%	/	/	?	/	13µM*
Cc1c(-c2ccccc2)oc2c(C(=O)OCC(=O)Nc3ccc(C(N)=O)cc3)cccc2c1=O	3%	?	1	?	-21	?
CC1(c2ccccc2Cl)NC(=O)N(CC(=O)Nc2ccc3c(c2)OCO3)C1=O (stereo not given)	2%	-15%	-10	4%	5	-6%
COc1cc(/C=C/c2ccnc3ccccc23)cc(OC)c1OC	/	/	/	11µM*	/	11µM*
Cc1cc(C)nc(/N=C(\N)Nc2ccc(OCc3ccccc3)cc2)n1	3%	-7%	-93*	12µM*	16	12µM*
Cc1ccc(OCc2cc(C(=O)N(C)CCc3ccccn3)no2)cc1C	7%	?	14	26µM*	31	?
O=C(CSc1nc2ccccc2s1)Nc1ccc(Cl)c(S(=O)(=O)N2CCOCC2)c1	5%	?	29	23µM*	6	?
Cc1cc(C)c2nc(N(Cc3cccnc3)C(=O)CCOc3ccccc3)sc2c1	0%	/	/	-18%	/	?
Cc1ccc(C)c(Cn2c(=O)n(CCCC(=O)NCc3ccco3)c(=O)c3ccccc32)c1	-5%	-6%	35	-28%	-4	?
CCCCN1CCc2c([nH]c3c(C)cccc23)C1=O	-3%	?	-20	29µM*	10	?
OCc1ccccc1OCCCN1CCC(Cc2ccccc2)CC1	5%	-8%	?	-1%	2	?
NS(=O)(=O)c1cccc(NC(=O)COc2ccc([N+](=O)[O-])cc2)c1	3%	?	0	?	-4	-26%
Cc1ccc(SC(CC(=O)c2ccc(F)cc2)C(=O)O)cc1 (stereo not given)	/	-11%	-96*	?	-9	26µM*
O=C(NC1CC(=O)N(c2cccc(F)c2)C1)c1ccc(S(=O)(=O)N2CCOCC2)cc1 (stereo not given)	-3%	/	/	-3%	/	?
C=CCn1c(SCC(=C)C)nc2c1c(=O)[nH]c(=O)n2C	/	0%	15	-4%	7	-8%
COc1ccc(C(=O)/C=C/C(=O)N(CC(=O)NC2CCCCC2)Cc2ccccc2OC)c(O)c1	1%	?	-100*	1.6µM*	-2	2.1µM*
SMILES	TDP1 inh	ELG1 DNA repair	IL-1B inflam inh	TDP1 cell CPT	Giardia kill	DT40 TDP1 no CPT
O=C(COc1ccccc1Cl)Nc1cccc(S(=O)(=O)N2CCCC2)c1	1%	?	-21	16µM*	-6	21µM*
Cc1cccc(CNC(=O)Cn2nc(C)c3nn(-c4ccc(Cl)cc4)c(C)c3c2=O)c1	5%	/	/	21µM*	/	18µM*
Nc1c(N(CCC2=CCCCC2)C(=O)Cc2ccc(F)cc2)c(=O)[nH]c(=O)n1Cc1ccccc1	0%	-15%	7	?	-16	?
COc1cccc(-c2nnc3sc(-c4ccc(Cl)cc4)nn23)c1	2%	1%	/	/	/	/
Cc1ccc(S(=O)(=O)CCC(=O)Nc2nccs2)cc1	3%	-5%	7	-10%	-4	?
CCOCCn1c(CN(C)Cc2ccccc2)nc2c1c(=O)n(C)c(=O)n2C	/	?	43	?	-8	23µM*
CC[C@H](C)C1OC(=O)[C@@H](C)[C@@H](CC)NC(=O)[C@H](C)N(C)C(=O)C(C)(C)C(=O)C(C)NC(=O)[C@H](Cc2ccc(OC)cc2)N(C)C(=O)[C@H](C(C)C)N(C)C(=O)CNC(=O)[C@H](CC(C)C)N(C)C(=O)CNC1=O (stereo not given in full)	/	/	-10	0.15µM*	/	0.18µM*
O=C(CSc1nc2ccccc2[nH]1)Nc1ccc(N2CCOCC2)cc1	6%	4%	-12	12µM*	-4	12µM*
O=C(O)c1cc(-c2ccc(/C=C3\NC(=O)N(c4ccccc4)C3=O)o2)ccc1Cl	8.9µM*	27%	0	?	-9	4.1µM*
O=C(CSc1nnc(-c2ccco2)o1)N1c2ccccc2CCc2ccccc21	11%	12µM*	-62*	?	1	23µM*
NC(N)=N/N=C(\N=Nc1ccccc1)c1ccc(Cl)cc1	/	/	-113*	13µM*	16	13µM*

Screening results deposited in PubChem BioAssay by National Center for Advancing Translational Sciences (NCATS).
